# Measured values as given in the supplement of paper PMC4466140.
# B1: unnamed (peptide)
# chain: GPPPPLPPPLFPSSS
# B2: unnamed (peptide)
# chain: PALPSLPPPPLLNVD
# Tests used:
# Experiment in all cases: SPOT peptide array binding signal intensity (averaged, normalized) (arbitrary units (background-subtracted, floor 0; scale differs between SH3 domains)); higher = stronger binding of the SH3 domain to the peptide
# AgAbp1 = target: AgAbp1
# In short: (§1)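 Binding signal is given in arbitrary units that differ between domains and is the normalized, background-subtracted spot intensity averaged across replicates. Each GST-SH3 fusion from one of four yeast species was made in E. coli BL21(DE3), purified on glutathione Sepharose and incubated at 10 μg/ml overnight at 4°C on cellulose-bound synthetic 15-mer peptides in which cysteines were replaced by serines. Detection used anti-GST antibody, an HRP anti-mouse secondary and luminol, followed by imaging and Genespotter quantification.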
# AgBbc1 = target: AgBbc1
# In short: as §1
# AgBem1-D1 = target: AgBem1-D1
# In short: as §1
# AgBzz1-D1 = target: AgBzz1-D1
# In short: as §1
# AgBzz1-D2 = target: AgBzz1-D2
# In short: as §1
# AgCyk3 = target: AgCyk3
# In short: as §1
# AgFus1 = target: AgFus1
# In short: as §1
# AgHof1 = target: AgHof1
# In short: as §1
# AgHse1 = target: AgHse1
# In short: as §1
# AgLsb1 = target: AgLsb1
# In short: as §1
# AgLsb4 = target: AgLsb4
# In short: as §1
# AgMyo5 = target: AgMyo5
# In short: as §1
# AgNbp2 = target: AgNbp2
# In short: as §1
# AgRvs167 = target: AgRvs167
# In short: as §1
# AgSho1 = target: AgSho1
# In short: as §1
# AgSla1-D1-D2 = target: AgSla1-D1-D2
# In short: as §1
# AgSla1-D3 = target: AgSla1-D3
# In short: as §1
# CaAbp1-D1 = target: CaAbp1-D1
# In short: as §1
# CaAbp1-D2 = target: CaAbp1-D2
# In short: as §1
# CaBbc1 = target: CaBbc1
# In short: as §1
# CaBem1-D1 = target: CaBem1-D1
# In short: as §1
# CaBzz1-D1 = target: CaBzz1-D1
# In short: as §1
# CaBzz1-D2 = target: CaBzz1-D2
# In short: as §1
# CaCyk3 = target: CaCyk3
# In short: as §1
# CaFus1 = target: CaFus1
# In short: as §1
# CaHof1 = target: CaHof1
# In short: as §1
# CaHse1 = target: CaHse1
# In short: as §1
# CaLsb1 = target: CaLsb1
# In short: as §1
# CaLsb4 = target: CaLsb4
# In short: as §1
# CaMyo5 = target: CaMyo5
# In short: as §1
# CaNbp2 = target: CaNbp2
# In short: as §1
# CaRvs167 = target: CaRvs167
# In short: as §1
# CaRvs167-3 = target: CaRvs167-3
# In short: as §1
# CaSho1 = target: CaSho1
# In short: as §1
# CaSla1-D1-D2 = target: CaSla1-D1-D2
# In short: as §1
# CaSla1-D3 = target: CaSla1-D3
# In short: as §1
# ScAbp1 = target: ScAbp1
# In short: as §1
# ScBbc1 = target: ScBbc1
# In short: as §1
# ScBem1-D1 = target: ScBem1-D1
# In short: as §1
# ScBzz1-D1 = target: ScBzz1-D1
# In short: as §1
# ScBzz1-D2 = target: ScBzz1-D2
# In short: as §1
# ScCyk3 = target: ScCyk3
# In short: as §1
# ScFus1 = target: ScFus1
# In short: as §1
# ScHof1 = target: ScHof1
# In short: as §1
# ScHse1 = target: ScHse1
# In short: as §1
# ScLsb1 = target: ScLsb1
# In short: as §1
# ScLsb2 = target: ScLsb2
# In short: as §1
# ScLsb3 = target: ScLsb3
# In short: as §1
# ScLsb4 = target: ScLsb4
# In short: as §1
# ScMyo3 = target: ScMyo3
# In short: as §1
# ScMyo5 = target: ScMyo5
# In short: as §1
# ScNbp2 = target: ScNbp2
# In short: as §1
# ScPex13 = target: ScPex13
# In short: as §1
# ScRvs167 = target: ScRvs167
# In short: as §1
# ScSho1 = target: ScSho1
# In short: as §1
# ScSla1-D1-D2 = target: ScSla1-D1-D2
# In short: as §1
# ScSla1-D3 = target: ScSla1-D3
# In short: as §1
# SpAbp1-D1 = target: SpAbp1-D1
# In short: as §1
# SpBbc1 = target: SpBbc1
# In short: as §1
# SpBzz1-D1 = target: SpBzz1-D1
# In short: as §1
# SpBzz1-D2 = target: SpBzz1-D2
# In short: as §1
# SpCyk3 = target: SpCyk3
# In short: as §1
# SpHof1 = target: SpHof1
# In short: as §1
# SpHof1-2 = target: SpHof1-2
# In short: as §1
# SpHof1-3 = target: SpHof1-3
# In short: as §1
# SpHse1 = target: SpHse1
# In short: as §1
# SpLsb1 = target: SpLsb1
# In short: as §1
# SpLsb4 = target: SpLsb4
# In short: as §1
# SpMyo1 = target: SpMyo1
# In short: as §1
# SpNbp2 = target: SpNbp2
# In short: as §1
# SpPex13 = target: SpPex13
# In short: as §1
# SpRvs167 = target: SpRvs167
# In short: as §1
# SpSla1-D1-D2 = target: SpSla1-D1-D2
# In short: as §1
# SpSla1-D3 = target: SpSla1-D3
# In short: as §1
binder,measurement,setting,value
B1,SPOT peptide array binding signal intensity,AgAbp1,≤ 0
same,SPOT peptide array binding signal intensity,AgBbc1,≤ 0
same,SPOT peptide array binding signal intensity,AgBem1-D1,31
same,SPOT peptide array binding signal intensity,AgBzz1-D1,≤ 0
same,SPOT peptide array binding signal intensity,AgBzz1-D2,≤ 0
same,SPOT peptide array binding signal intensity,AgCyk3,≤ 0
same,SPOT peptide array binding signal intensity,AgFus1,≤ 0
same,SPOT peptide array binding signal intensity,AgHof1,1830
same,SPOT peptide array binding signal intensity,AgHse1,62.5
same,SPOT peptide array binding signal intensity,AgLsb1,≤ 0
same,SPOT peptide array binding signal intensity,AgLsb4,≤ 0
same,SPOT peptide array binding signal intensity,AgMyo5,1900
same,SPOT peptide array binding signal intensity,AgNbp2,≤ 0
same,SPOT peptide array binding signal intensity,AgRvs167,1
same,SPOT peptide array binding signal intensity,AgSho1,≤ 0
same,SPOT peptide array binding signal intensity,AgSla1-D1-D2,≤ 0
same,SPOT peptide array binding signal intensity,AgSla1-D3,≤ 0
same,SPOT peptide array binding signal intensity,CaAbp1-D1,1
same,SPOT peptide array binding signal intensity,CaAbp1-D2,≤ 0
same,SPOT peptide array binding signal intensity,CaBbc1,1
same,SPOT peptide array binding signal intensity,CaBem1-D1,114
same,SPOT peptide array binding signal intensity,CaBzz1-D1,93
same,SPOT peptide array binding signal intensity,CaBzz1-D2,10
same,SPOT peptide array binding signal intensity,CaCyk3,≤ 0
same,SPOT peptide array binding signal intensity,CaFus1,≤ 0
same,SPOT peptide array binding signal intensity,CaHof1,178
same,SPOT peptide array binding signal intensity,CaHse1,1.5
same,SPOT peptide array binding signal intensity,CaLsb1,≤ 0
same,SPOT peptide array binding signal intensity,CaLsb4,11.5
same,SPOT peptide array binding signal intensity,CaMyo5,284
same,SPOT peptide array binding signal intensity,CaNbp2,6.5
same,SPOT peptide array binding signal intensity,CaRvs167,7.83
same,SPOT peptide array binding signal intensity,CaRvs167-3,1.5
same,SPOT peptide array binding signal intensity,CaSho1,≤ 0
same,SPOT peptide array binding signal intensity,CaSla1-D1-D2,≤ 0
same,SPOT peptide array binding signal intensity,CaSla1-D3,≤ 0
same,SPOT peptide array binding signal intensity,ScAbp1,≤ 0
same,SPOT peptide array binding signal intensity,ScBbc1,≤ 0
same,SPOT peptide array binding signal intensity,ScBem1-D1,≤ 0
same,SPOT peptide array binding signal intensity,ScBzz1-D1,1.5
same,SPOT peptide array binding signal intensity,ScBzz1-D2,≤ 0
same,SPOT peptide array binding signal intensity,ScCyk3,≤ 0
same,SPOT peptide array binding signal intensity,ScFus1,≤ 0
same,SPOT peptide array binding signal intensity,ScHof1,1900
same,SPOT peptide array binding signal intensity,ScHse1,≤ 0
same,SPOT peptide array binding signal intensity,ScLsb1,288
same,SPOT peptide array binding signal intensity,ScLsb2,12
same,SPOT peptide array binding signal intensity,ScLsb3,110
same,SPOT peptide array binding signal intensity,ScLsb4,20
same,SPOT peptide array binding signal intensity,ScMyo3,1490
same,SPOT peptide array binding signal intensity,ScMyo5,901
same,SPOT peptide array binding signal intensity,ScNbp2,≤ 0
same,SPOT peptide array binding signal intensity,ScPex13,4060
same,SPOT peptide array binding signal intensity,ScRvs167,32.5
same,SPOT peptide array binding signal intensity,ScSho1,≤ 0
same,SPOT peptide array binding signal intensity,ScSla1-D1-D2,≤ 0
same,SPOT peptide array binding signal intensity,ScSla1-D3,≤ 0
same,SPOT peptide array binding signal intensity,SpAbp1-D1,≤ 0
same,SPOT peptide array binding signal intensity,SpBbc1,≤ 0
same,SPOT peptide array binding signal intensity,SpBzz1-D1,683
same,SPOT peptide array binding signal intensity,SpBzz1-D2,4.25
same,SPOT peptide array binding signal intensity,SpCyk3,≤ 0
same,SPOT peptide array binding signal intensity,SpHof1,≤ 0
same,SPOT peptide array binding signal intensity,SpHof1-2,≤ 0
same,SPOT peptide array binding signal intensity,SpHof1-3,≤ 0
same,SPOT peptide array binding signal intensity,SpHse1,40.8
same,SPOT peptide array binding signal intensity,SpLsb1,184
same,SPOT peptide array binding signal intensity,SpLsb4,225
same,SPOT peptide array binding signal intensity,SpMyo1,1290
same,SPOT peptide array binding signal intensity,SpNbp2,≤ 0
same,SPOT peptide array binding signal intensity,SpPex13,≤ 0
same,SPOT peptide array binding signal intensity,SpRvs167,1430
same,SPOT peptide array binding signal intensity,SpSla1-D1-D2,≤ 0
same,SPOT peptide array binding signal intensity,SpSla1-D3,≤ 0
B2,SPOT peptide array binding signal intensity,AgAbp1,≤ 0
same,SPOT peptide array binding signal intensity,AgBbc1,0.5
same,SPOT peptide array binding signal intensity,AgBem1-D1,≤ 0
same,SPOT peptide array binding signal intensity,AgBzz1-D1,≤ 0
same,SPOT peptide array binding signal intensity,AgBzz1-D2,8.5
same,SPOT peptide array binding signal intensity,AgCyk3,≤ 0
same,SPOT peptide array binding signal intensity,AgFus1,≤ 0
same,SPOT peptide array binding signal intensity,AgHof1,1370
same,SPOT peptide array binding signal intensity,AgHse1,≤ 0
same,SPOT peptide array binding signal intensity,AgLsb1,≤ 0
same,SPOT peptide array binding signal intensity,AgLsb4,≤ 0
same,SPOT peptide array binding signal intensity,AgMyo5,2040
same,SPOT peptide array binding signal intensity,AgNbp2,≤ 0
same,SPOT peptide array binding signal intensity,AgRvs167,≤ 0
same,SPOT peptide array binding signal intensity,AgSho1,77.5
same,SPOT peptide array binding signal intensity,AgSla1-D1-D2,≤ 0
same,SPOT peptide array binding signal intensity,AgSla1-D3,≤ 0
same,SPOT peptide array binding signal intensity,CaAbp1-D1,12
same,SPOT peptide array binding signal intensity,CaAbp1-D2,22
same,SPOT peptide array binding signal intensity,CaBbc1,≤ 0
same,SPOT peptide array binding signal intensity,CaBem1-D1,≤ 0
same,SPOT peptide array binding signal intensity,CaBzz1-D1,≤ 0
same,SPOT peptide array binding signal intensity,CaBzz1-D2,1
same,SPOT peptide array binding signal intensity,CaCyk3,≤ 0
same,SPOT peptide array binding signal intensity,CaFus1,≤ 0
same,SPOT peptide array binding signal intensity,CaHof1,1170
same,SPOT peptide array binding signal intensity,CaHse1,0.25
same,SPOT peptide array binding signal intensity,CaLsb1,0.25
same,SPOT peptide array binding signal intensity,CaLsb4,≤ 0
same,SPOT peptide array binding signal intensity,CaMyo5,293
